Among the data in ChEMBL document CHEMBL4513216, “Probing the Open Global Health Chemical Diversity Library for Multistage-Active Starting Points for Next-Generation Antimalarials” (ACS Infect Dis, 2020) are INHIBITION values, retold here.

Each structure is given as a SMILES string. Hit rate of the full screen: of about 69,000 compounds, about 8,600 (12%) showed an effect of 50% or more. The entries come from a sample that favours strong results as a whole.

The subject of this experiment is Plasmodium berghei. Briefly: Screen against P. berghei liver stage (PbLuc), transformed with Luciferase, at 10uM. In kind it is functional, HepG2. The following applies: tested at 10 uM.
In the case of `CSc1ncccc1C(=O)N(CCO)Cc1ccccc1`, the INHIBITION is 21.4%.

Turning to `COCCN1CCC2(CCN(Cc3cccs3)CC2)C1=O`, the INHIBITION is given as -3.12%.

Take `CCSCc1csc(-c2ccc(S(C)(=O)=O)cc2)n1`: the INHIBITION worked out at -35.8%.

As for `COc1ccc(C(=O)N2CC(=O)N(Cc3cccs3)CC(O)C2)cc1` (centres undefined), the INHIBITION was found to be 27.5%.

As for `Cc1nnc(N2C[C@@H](OCC3CCCC3)[C@H]3OCCC[C@H]32)s1`, the INHIBITION is -36%.

`CCc1nc(CN2CCCN(C(=O)CC(C)OC)CC2)cs1` (centres undefined): the INHIBITION is reported as 43.3%.

Take `O=C(Nc1ccccc1)C1CCCN(c2cc(-n3cncn3)ncn2)C1` (centres undefined): the INHIBITION amounted to 50.2%.

In the case of `c1ccc(-n2cc(CNC3CCc4ncnn4C3)nn2)cc1` (centres undefined), the INHIBITION was determined as 41.45%.

Turning to `O=C1CCC(C(=O)NCc2nncn2-c2ccccc2)CN1` (centres undefined), the INHIBITION amounted to 51%.

For `Cc1ccc(CN2C[C@@H](OCc3csc(C)n3)[C@H]3COC[C@H]32)s1`, the INHIBITION came out at -14.4%.

With `Cn1nc(COc2cncnc2)c2c1CCN(Cc1ccccn1)C2`, the INHIBITION worked out at 24.9%.

With `CC(c1nc(-c2ccccc2)no1)N1CCc2c(ncn2C2CC2)C1` (centres undefined), the INHIBITION turned out to be 78.3%.

Consider `CNc1cncc(C2CCCN2S(=O)(=O)c2ccc(F)cc2)n1` (centres undefined), for which the INHIBITION stood at 35.2%.

As for `Cc1nc(CN2CCCC2c2ccsc2)nc2ccccc12` (centres undefined), the INHIBITION was 53.8%.

For `CCOCC1CN(Cc2cnn(C)c2)Cc2ncn(CC3CC3)c21` (centres undefined), the INHIBITION is 33%.

As to `COC(=O)CC1CCN(C(=O)c2ccccc2-n2nnnc2C)CC1`, the INHIBITION is 9.57%.

`O=C(c1nc2sccn2c1-c1ncc[nH]1)N1CCCCC1`: the INHIBITION was determined as 50.2%.

For the compound `O=C([C@H]1CCCO1)N1CC[C@@H](O)[C@@H]1Cc1ccccc1`, the INHIBITION was found to be 21.1%.

Take `NC(=O)CC1CC2(CCNCC2)c2cc(F)ccc21` (centres undefined): the INHIBITION stood at 59.3%.

As to `COCCN1CCC(NCc2ccc(Cl)cc2)C1` (centres undefined), the INHIBITION came to 23.4%.

`O=c1[nH]cc(Nc2ccc(Cl)cc2)c(=O)[nH]1`: the INHIBITION is given as 15.4%.

Take `O=C(NCC1CCOCC1)[C@H]1C[C@@H]2CCN(c3nncs3)C[C@@H]2O1`: the INHIBITION is 24.3%.

In the case of `CC(C)(C)n1cc(C(=O)N2CCN(Cc3ccccc3F)CC2)cn1`, the INHIBITION is given as 71.4%.

As to `Cn1cc(C[C@H]2[C@H](O)CCN2CC2CCOCC2)cn1`, the INHIBITION was 6.6%.

As to `CN(c1ccc(CNC(=O)c2ccc(O)nc2)cc1)C1CCCCC1`, the INHIBITION is 67.8%.

In the case of `Nc1no[n+]([O-])c1C(=O)NCc1ccco1`, the INHIBITION came to 5.7%.

In the case of `Fc1cccc(-n2ccc(CN3CCCC3Cn3cncn3)n2)c1` (centres undefined), the INHIBITION is -19.4%.

For `CO[C@H]1CN(C(=O)OC(C)(C)C)CC1NCc1ccn(C)c1` (some centres undefined), the INHIBITION is listed as 39.6%.

As for `CCn1cc(CN2CCN(C(=O)N3CCOCC3)CC2)cn1`, the INHIBITION is recorded as 43.4%.

In the case of `CN(C)Cc1nc(C2(NC(=O)Nc3cccc(F)c3)CCCC2)no1`, the INHIBITION is given as 38.2%.

Regarding `CCc1cnc(N2CC3(CCN(Cc4ccsc4)C3)C2)nc1`, the INHIBITION is given as 7.39%.

With `CCn1nc(C)c(NC(=O)CN2CCN(C(C)=O)CC2)c1C`, the INHIBITION turned out to be -4.23%.

For `COCCNC(=O)Cn1nc(C(C)C)c2cnn(C(C)(C)C)c2c1=O`, the INHIBITION is reported as -7.35%.

Take `CC(=O)c1ccc(N2CCCC(CO)(CCOc3ccccc3)C2)nc1` (centres undefined): the INHIBITION was 70.1%.

For the compound `CC(=O)NCCn1ccc(-c2ccccn2)n1`, the INHIBITION is listed as -13%.

With `Cc1nc(C(=O)N2CCN(S(C)(=O)=O)[C@@H]3CS(=O)(=O)C[C@@H]32)cs1`, the INHIBITION is on record as 39.8%.

For `CCOC(=O)c1n[nH]cc1-c1cncn1CCn1nc(C)c(C)c1C`, the INHIBITION is recorded as 12.3%.

For the compound `O=C(O)c1ccc(-c2cscn2)cc1`, the INHIBITION was -36.1%.

`CCOCC1CN(C(=O)c2cccn2C)Cc2cnn(CC3CC3)c21` (centres undefined): the INHIBITION is given as 19%.

With `CCOC(=O)c1sc2ccsc2c1CNC(=O)COC`, the INHIBITION turned out to be 19.933%.

As for `Cc1c(Cl)cccc1S(=O)(=O)N1C[C@H]2CC[C@@H](C1)N(C)C2=O`, the INHIBITION was 0.546%.

With `CCN(CC)C(=O)c1c(Br)cnn1CC`, the INHIBITION is 29.3%.

Consider `Cn1c(CN2CCCC(Cn3cncn3)C2)nc2ccccc21` (centres undefined), for which the INHIBITION turned out to be 33.1%.

Turning to `CC(C)Nc1ncnc2c1CCN(C(=O)CC1CCCC1)CC2`, the INHIBITION is recorded as 18.3%.

As for `CCNc1ncc(C(=O)NC2CCC(n3cnnc3)CC2)cn1` (centres undefined), the INHIBITION is given as 37.7%.

For `O=C(c1cc(C2CC2)n[nH]1)N1C[C@H]2CC[C@](O)(c3ccccc3F)[C@H]2C1`, the INHIBITION was found to be -16.56%.

For `CCn1c(C2CCN(C(=O)c3cc(Cl)no3)CC2)nn(C)c1=O`, the INHIBITION turned out to be -34.7%.

On to `Cc1cnn(CC2CN(CC(=O)N(C)Cc3ccsc3)CCO2)c1` (centres undefined), for which the INHIBITION is given as -89%.

For `CCN(c1ccc(C(=O)N2CCCCCC2)cc1)S(=O)(=O)CC`, the INHIBITION turned out to be 3.77%.

Consider `Cc1ccsc1C(=O)NC1CCN(c2cnn(C)c2)C1=O` (centres undefined), for which the INHIBITION is 65.5%.

For `OC1(CN2CCC(Oc3cccc(C(F)(F)F)c3)CC2)CCNC1` (centres undefined), the INHIBITION was found to be 87.7%.

On to `COC(=O)N1C[C@@H]2CC[C@H]1CN(Cc1cscn1)C2`, for which the INHIBITION stood at -14.8%.

Consider `Cc1nn(C)c2c(NCc3ccccn3)nc(C(C)C)nc12`, for which the INHIBITION was determined as 33.7%.

In the case of `Cc1cnn(CCNCC(=O)NCC2(c3ccccc3)CC2)c1`, the INHIBITION worked out at 17.5%.
